Inconclusive results are not listed. Activity calls are given as the source filed them. Calls come from the whole dose curve; as a rule, active = well fitted cell-killing curve with a large enough effect in the repeat runs; inconclusive = weak or mixed curves, or effect the other way; inactive = flat fitted curve, though single readings scatter.
Experiment: qHTS assay to identify small molecule agonists of the TGF-beta/Smad signaling pathway - cell viability counter screen (AID 1346829); note: nearly all actives have a fitted effect of over 45% in size; for activity change, negative = cytotoxicity: top concentration of the series differs between compounds
Settings: SBE-bla HEK293T viability, CellTiter-Glo luminescence, 5 h; series mostly up to 76.8 µM; activity change, negative = cytotoxicity: at the top concentration
From the text: National Center for Advancing Translational Sciences [NCATS]
NIH Chemical Genomics Center [NCGC]
U.S. Environmental Protection Agency [EPA]
National Institutes of Environmental Health Sciences [NIEHS]
National Toxicology Program [NTP]
U.S. Food and Drug Administration [FDA]
Transforming growth factor beta (TGF-beta) superfamily consists of a large number of structurally related dimeric proteins that act as hormones or local mediators in regulating a wide range of biological functions. This superfamily includes TGF-betas themselves, the bone morphogenetic proteins (BMPs) and the activins. These ligands induce oligomerization of serine/threonine receptor kinases and phosphorylate the cytoplasmic signaling molecules of Smad protein family. CellSensor SBE-bla HEK 293T cell line (Life Technologies, Carlsbad, CA), responsive to TGF-beta was used to screen Tox21 10K compound library for identification of agonists/antagonists of the Smad signaling pathway. This cell line contains a beta-lactamase reporter gene under control of the Smad binding element (SBE) stably integrated into HEK 293T cells. Also cytotoxicity of the compounds was tested in parallel by measuring the cell viability using CellTiter-Glo assay system in the same wells.
Tox21 Assay Protocol Summary:
SBE-bla HEK 293T cells were dispensed at 4,000/well in 6 uL of assay medium into black wall/clear-bottom 1536-well plates using a Multidrop Combi (ThermoFisher Scientific, Waltham, MA) dispenser. After the assay plates were incubated at 37 C and 5% CO2 for an overnight, 23 nL of compounds dissolved in DMSO, positive controls or DMSO only was transferred to the assay plate by a Pintool station (Kalypsys, San Diego, CA). The assay plates were incubated at 37 C and 5% CO2 for 5 hr. One uL of LiveBLAzer B/G FRET substrate (Life Technologies) was added using a Flying Reagent Dispenser (FRD, Aurora Discovery, San Diego, CA) and the plates were incubated at room temperature for 2 hr. Fluorescence intensity (405 nm excitation, 460 nm and 530 nm emissions) was measured using an Envision plate reader (PerkinElmer, Shelton, CT). For cytotoxicity read, 4 uL of CellTiter-Glo reagent (Promega Corporation, Madison, WI) was added to each well of the assay plates using FRD. After 30min incubation at room temperature, the luminescence intensity was measured using ViewLux plate reader (PerkinElmer).
% is set by controls: 0 for no effect and ±100 for the full control effect; potency is the fitted concentration of half-maximal effect.

| Compound | activity change, negative = cytotoxicity | Potency |
| --- | --- | --- |
| C#CCOC(C(=O)OCCN(C)C)(c1ccccc1)c1ccccc1 | 2.36% [at 35.3 µM] (inactive) |  |
| CC(C)=CCOc1c2occc2cc2ccc(=O)oc12 | -0.189% [at 35.3 µM] (inactive) |  |
| C(=NC1CCCCC1)=NC1CCCCC1 |  | 49.3 µM (active) |
| COc1cc(Cl)c(OC)cc1Cl | -15.8% (inactive) |  |
| CC(=O)c1cc2c(cc1C)C(C)(C)C(C)CC2(C)C (stereo not given) | -22.2% (inactive) |  |
| CCOc1ccc(C(C)(C)COCc2cccc(Oc3ccccc3)c2)cc1 | -5.52% (inactive) |  |
| CCO[C@H]1O[C@@H]2OC3(C)CC[C@H]4[C@H](C)CC[C@@H]([C@H]1C)[C@@]24OO3 | 5.41% [at 35.3 µM] (inactive) |  |
| CC(O)(CS(=O)(=O)c1ccc(F)cc1)C(=O)Nc1ccc(C#N)c(C(F)(F)F)c1 (stereo not given) | 0.32% [at 35.3 µM] (inactive) |  |
| ClP(Cl)(Cl)(Cl)Cl | -0.806% (inactive) |  |
| O=[N+]([O-])c1cc(C(F)(F)F)cc([N+](=O)[O-])c1Cl | 4.21% (inactive) |  |
| CCCN(CCC)c1c([N+](=O)[O-])cc(S(C)(=O)=O)cc1[N+](=O)[O-] | 4.23% (inactive) |  |
| Clc1cc(C(Cl)(Cl)Cl)cnc1Cl | 16.1% (inactive) |  |
| O=C(Nc1ccccc1)Nc1ccnc(Cl)c1 | -15.6% (inactive) |  |
| Cl/C=C\Cl | 2.42% (inactive) |  |
| CCCN(CCCl)c1c([N+](=O)[O-])cc(C(F)(F)F)cc1[N+](=O)[O-] | 9.24% (inactive) |  |
| O=S1OC[C@@H]2[C@H](CO1)[C@]1(Cl)C(Cl)=C(Cl)[C@@]2(Cl)C1(Cl)Cl (stereo not given in full) | -15.6% (inactive) |  |
| CC(c1ccc(O)cc1)(c1ccc(O)cc1)c1ccc(O)cc1 | 18.5% (inactive) |  |
| CCC(Br)(CC)C(=O)NC(N)=O | -1.93% (inactive) |  |
| O=C(O)C(F)(F)C(F)(F)C(F)(F)C(F)(F)C(F)(F)C(F)(F)C(F)(F)C(F)(F)C(F)(F)C(F)(F)F | 7.56% (inactive) |  |
| CC/C(=N\OC/C=C/Cl)C1=C(O)CC(C2CCOCC2)CC1=O (stereo not given) | -0.646% (inactive) |  |

| Compound | activity change, negative = cytotoxicity | Potency |
| --- | --- | --- |
| CCCCCCCCCC(=O)O[C@H]1CC[C@H]2[C@@H]3CCC4=CC(=O)CC[C@@H]4[C@H]3CC[C@]12C | 2.05% [at 35.3 µM] (inactive) |  |
| O=S1(=O)OC(c2cc(Br)c(O)c(Br)c2)(c2cc(Br)c(O)c(Br)c2)c2ccccc21 | -28% (inactive) |  |
| CO/C=C(/C(=O)OC)c1ccccc1COc1cccc(C(F)(F)F)n1 | -15.6% (inactive) |  |
| O=C(CCl)c1ccc(Cl)cc1Cl | 5.27% (inactive) |  |
| CCCC(Cn1cncn1)c1ccc(Cl)cc1Cl (stereo not given) | -13.6% (inactive) |  |
| BrCC(Br)C1CCC(Br)C(Br)C1 (stereo not given) | -20.1% (inactive) |  |
| O=C(CBr)c1ccccc1 | 8.88% (inactive) |  |
| CCCCN(N=O)C(=N)N[N+](=O)[O-] | -13.6% (inactive) |  |
| Nc1nc(=S)[nH][nH]1 | -1.06% (inactive) |  |
| N#CCC#N | 4.08% (inactive) |  |
| O=Cc1ccc(Cl)cc1Cl | 6.03% (inactive) |  |
| BrCCCCBr | -5.9% (inactive) |  |
| O=C=Nc1ccc(Cl)cc1 | 1.34% (inactive) |  |
| C/C(=C\c1ccccc1)[N+](=O)[O-] | -0.891% (inactive) |  |
| COP(=O)(OC)O/C(=C/Cl)c1cc(Cl)c(Cl)cc1Cl | -11.5% (inactive) |  |
| O=C1C(Cl)C(CCl)CN1c1cccc(C(F)(F)F)c1 (stereo not given) | 3.9% (inactive) |  |
| C=COC(C)=O | -0.511% (inactive) |  |
| CCOP(=S)(OCC)SCn1nnc2ccccc2c1=O | 0.055% (inactive) |  |
| C[C@H]1CNCCc2ccc(Cl)cc21 | 0.136% [at 35.3 µM] (inactive) |  |
| c1cc2ccc3cccc4ccc(c1)c2c34 | -13.6% (inactive) |  |

— PubChem BioAssay (Tox21)
